# Reference: PubChem BioAssay AID1159580 (chemical genetic matrix, 2015)
# Where “and” joins values, the source holds several entries; their conditions need not be identical. Equal values may be shown once. Among all 5,500 compounds or so, about 2,000 (36%) were called active. About 18% were inconclusive and are not listed. No stated cut-off is given here; in the data, active means normalized growth mostly below about 0.91 (no sharp cut-off); inconclusive means no clear call, values can overlap the other calls; inactive means mostly above about 0.92. The list shows a part of the results.
# Assay: chemical genetic growth profiling, strain panel (AID 1159580);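 further: tested at 20 µM; growth read once vehicle control cultures reached saturation at 30 °C; 1 = growth at the plate median or of vehicle wells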
# Details: growth OD
# [1] = S. cerevisiae deletion strains, locus YAL013W, strain DEP1, stronger effect = lower value
# [2] = S. cerevisiae deletion strains, locus YBR229C, strain ROT2, stronger effect = lower value
# [3] = S. cerevisiae deletion strains, locus YDL101C, strain DUN1, stronger effect = lower value
# [4] = S. cerevisiae deletion strains, locus YDR150W, strain NUM1, stronger effect = lower value
# [5] = S. cerevisiae deletion strains, locus YEL061C, strain CIN8, stronger effect = lower value
# [6] = S. cerevisiae deletion strains, locus YGR052W, strain FMP48, stronger effect = lower value
# [7] = S. cerevisiae deletion strains, locus YGR078C, strain PAC10, stronger effect = lower value
# [8] = S. cerevisiae deletion strains, locus YGR229C, strain SMI1, stronger effect = lower value
# [9] = S. cerevisiae deletion strains, locus YHR030C, strain SLT2, stronger effect = lower value
# [10] = S. cerevisiae deletion strains, locus YHR079C, strain IRE1, stronger effect = lower value
# [11] = S. cerevisiae deletion strains, locus YHR082C, strain KSP1, stronger effect = lower value
# [12] = S. cerevisiae deletion strains, locus YHR087W, strain rtc3, stronger effect = lower value
# [13] = S. cerevisiae deletion strains, locus YJL095W, strain BCK1, stronger effect = lower value
# [14] = S. cerevisiae deletion strains, locus YJL187C, strain SWE1, stronger effect = lower value
# [15] = S. cerevisiae deletion strains, locus YJR043C, strain POL32, stronger effect = lower value
# [16] = S. cerevisiae deletion strains, locus YJR066W, strain TOR1, stronger effect = lower value
# [17] = S. cerevisiae deletion strains, locus YJR075W, strain HOC1, stronger effect = lower value
# [18] = S. cerevisiae deletion strains, locus YKL203C, strain TOR2, stronger effect = lower value
# [19] = S. cerevisiae deletion strains, locus YLR039C, strain RIC1, stronger effect = lower value
# [20] = S. cerevisiae deletion strains, locus YLR058C, strain SHM2 (second series), stronger effect = lower value
# [21] = S. cerevisiae deletion strains, locus YLR085C, strain ARP6, stronger effect = lower value
# [22] = S. cerevisiae deletion strains, locus YLR113W, strain HOG1, stronger effect = lower value
# [23] = S. cerevisiae deletion strains, locus YLR262C, strain YPT6, stronger effect = lower value
# [24] = S. cerevisiae deletion strains, locus YML094W, strain GIM5, stronger effect = lower value
# [25] = S. cerevisiae deletion strains, locus YMR219W, strain ESC1, stronger effect = lower value
# [26] = S. cerevisiae deletion strains, locus YMR263W, strain SAP30, stronger effect = lower value
# [27] = S. cerevisiae deletion strains, locus YNL128W, strain TEP1, stronger effect = lower value
# [28] = S. cerevisiae deletion strains, locus YNL153C, strain GIM3, stronger effect = lower value
# [29] = S. cerevisiae deletion strains, locus YNL183C, strain NPR1, stronger effect = lower value
# [30] = S. cerevisiae deletion strains, locus YNL207W, strain RIO2, stronger effect = lower value
# [31] = S. cerevisiae deletion strains, locus YNL298W, strain CLA4 (second series), stronger effect = lower value
# [32] = S. cerevisiae deletion strains, locus YNL322C, strain KRE1, stronger effect = lower value
# [33] = S. cerevisiae deletion strains, locus YNR030W, strain Alg12, stronger effect = lower value
# [34] = S. cerevisiae deletion strains, locus YOR119C, strain RIO1, stronger effect = lower value
# [35] = S. cerevisiae deletion strains, locus YOR231W, strain MKK1, stronger effect = lower value
# [36] = S. cerevisiae deletion strains, locus YPL055C, strain LGE1, stronger effect = lower value
# [37] = S. cerevisiae deletion strains, locus YPL241C, strain CIN2, stronger effect = lower value
# [38] = S. cerevisiae deletion strains, locus YPL256C, strain CLN2, stronger effect = lower value
# [39] = S. cerevisiae deletion strains, locus YPR135W, strain CTF4, stronger effect = lower value
structure (smiles),measurement,setting,value
S=C(NCc1ccco1)Nc1ccc(Oc2ccc(Cl)cc2)cc1,normalized growth,[1],0.937 (inactive)
same,normalized growth,[2],0.868 (active)
same,normalized growth,[3],0.933 (inactive)
same,normalized growth,[4],0.863 (inactive)
same,normalized growth,[5],0.723 (active)
same,normalized growth,[6],1.04 (inactive)
same,normalized growth,[7],0.915 (active)
same,normalized growth,[8],0.987 (inactive)
same,normalized growth,[9],0.247 (active) and 1.07 (inactive)
same,normalized growth,[10],1.07 (inactive)
same,normalized growth,[11],1.14 (inactive)
same,normalized growth,[12],0.919 (inactive)
same,normalized growth,[13],0.948 (inactive)
same,normalized growth,[14],0.923 (active)
same,normalized growth,[15],0.926 (inactive)
same,normalized growth,[16],1.13 (inactive)
same,normalized growth,[17],0.95 (inactive)
same,normalized growth,"S. cerevisiae deletion strains, locus YKL171W, strain NNK1, stronger effect = lower value",1.06 (inactive)
same,normalized growth,[18],1.04 (inactive)
same,normalized growth,[19],0.41 (active)
same,normalized growth,[20],0.979 (inactive)
same,normalized growth,[21],0.355 (active)
same,normalized growth,[22],1.11 (inactive)
same,normalized growth,[23],0.463 (active)
same,normalized growth,[24],0.703 (active)
same,normalized growth,[25],0.97 (inactive)
same,normalized growth,[26],0.85 (active)
same,normalized growth,"S. cerevisiae deletion strains, locus YMR307W, strain GAS1, stronger effect = lower value",0.364 (active)
same,normalized growth,[27],0.887 (active)
same,normalized growth,[28],0.936 (inactive)
same,normalized growth,[29],1.04 (inactive)
same,normalized growth,[30],1.02 (inactive)
same,normalized growth,[31],0.652 (active)
same,normalized growth,[32],0.998 (inactive)
same,normalized growth,[33],0.544 (active)
same,normalized growth,[34],1 (inactive)
same,normalized growth,[35],0.944 (inactive)
same,normalized growth,[36],0.641 (active)
same,normalized growth,[37],0.361 (active)
same,normalized growth,[38],1.27 [resistant] (active)
same,normalized growth,[39],0.505 (active)
same,normalized growth,"S. cerevisiae strains, strain wild type, stronger effect = lower value",0.883 (active)
CC(NC(=S)Nc1ccc(Oc2ccc(Cl)cc2)cc1)c1ccccc1 (centres undefined),normalized growth,[1],0.973 (inactive)
same,normalized growth,"S. cerevisiae deletion strains, locus YAR019C, strain CDC15, stronger effect = lower value",0.952 (inactive)
same,normalized growth,"S. cerevisiae deletion strains, locus YBL105C, strain PKC1, stronger effect = lower value",0.965 (inactive)
same,normalized growth,"S. cerevisiae deletion strains, locus YBR135W, strain CKS1, stronger effect = lower value",0.956 (inactive)
same,normalized growth,"S. cerevisiae deletion strains, locus YBR136W, strain MEC1, stronger effect = lower value",0.968 (inactive)
same,normalized growth,"S. cerevisiae deletion strains, locus YBR160W, strain CDC28, stronger effect = lower value",0.976 (inactive)
same,normalized growth,[2],0.983 (inactive)
same,normalized growth,"S. cerevisiae deletion strains, locus YCL061C, strain MRC1, stronger effect = lower value",0.983 (inactive)
same,normalized growth,"S. cerevisiae deletion strains, locus YDL017W, strain CDC7, stronger effect = lower value",0.979 (inactive)
same,normalized growth,"S. cerevisiae deletion strains, locus YDL028C, strain MPS1, stronger effect = lower value",0.971 (inactive)
same,normalized growth,[3],0.978 (inactive) and 0.974 (inactive)
same,normalized growth,"S. cerevisiae deletion strains, locus YDL108W, strain KIN28, stronger effect = lower value",0.965 (inactive)
same,normalized growth,"S. cerevisiae deletion strains, locus YDL132W, strain cdc53, stronger effect = lower value",0.964 (inactive)
same,normalized growth,"S. cerevisiae deletion strains, locus YDL214C, strain PRR2, stronger effect = lower value",0.94 (inactive)
same,normalized growth,"S. cerevisiae deletion strains, locus YDR052C, strain DBF4, stronger effect = lower value",0.955 (inactive)
same,normalized growth,"S. cerevisiae deletion strains, locus YDR054C, strain cdc34, stronger effect = lower value",0.965 (inactive)
same,normalized growth,[4],0.97 (inactive)
same,normalized growth,"S. cerevisiae deletion strains, locus YDR226W, strain ADK1, stronger effect = lower value",0.953 (inactive)
same,normalized growth,"S. cerevisiae deletion strains, locus YDR477W, strain SNF1, stronger effect = lower value",0.937 (inactive)
same,normalized growth,[5],0.961 (inactive)
same,normalized growth,"S. cerevisiae deletion strains, locus YER123W, strain YCK3, stronger effect = lower value",0.909 (inactive)
same,normalized growth,"S. cerevisiae deletion strains, locus YER133W, strain GLC7, stronger effect = lower value",0.941 (inactive)
same,normalized growth,"S. cerevisiae deletion strains, locus YFL009W, strain cdc4, stronger effect = lower value",0.958 (inactive)
same,normalized growth,"S. cerevisiae deletion strains, locus YFL029C, strain CAK1, stronger effect = lower value",0.941 (inactive)
same,normalized growth,"S. cerevisiae deletion strains, locus YFR003C, strain YPI1, stronger effect = lower value",0.961 (inactive)
same,normalized growth,"S. cerevisiae deletion strains, locus YFR019W, strain FAB1, stronger effect = lower value",0.96 (inactive)
same,normalized growth,"S. cerevisiae deletion strains, locus YFR028C, strain CDC14, stronger effect = lower value",0.946 (inactive)
same,normalized growth,"S. cerevisiae deletion strains, locus YGR040W, strain KSS1, stronger effect = lower value",0.922 (inactive)
same,normalized growth,[6],1.08 (inactive)
same,normalized growth,[7],0.995 (inactive)
same,normalized growth,"S. cerevisiae deletion strains, locus YGR092W, strain DBF2, stronger effect = lower value",0.947 (inactive)
same,normalized growth,[8],0.975 (inactive)
same,normalized growth,[9],0.924 (inactive) and 0.84 (active)
same,normalized growth,[10],0.97 (inactive)
same,normalized growth,[11],1.02 (inactive)
same,normalized growth,[12],0.988 (inactive)
same,normalized growth,"S. cerevisiae deletion strains, locus YHR205W, strain SCH9, stronger effect = lower value",0.954 (inactive)
same,normalized growth,"S. cerevisiae deletion strains, locus YIL147C, strain SLN1, stronger effect = lower value",0.96 (inactive)
same,normalized growth,[13],0.932 (inactive)
same,normalized growth,"S. cerevisiae deletion strains, locus YJL128C, strain PBS2, stronger effect = lower value",0.918 (inactive)
same,normalized growth,"S. cerevisiae deletion strains, locus YJL157C, strain FAR1, stronger effect = lower value",0.927 (inactive)
same,normalized growth,[14],0.987 (inactive)
same,normalized growth,"S. cerevisiae deletion strains, locus YJR016C, strain ILV3, stronger effect = lower value",0.961 (inactive)
same,normalized growth,[15],0.998 (inactive)
same,normalized growth,"S. cerevisiae deletion strains, locus YJR066W, strain TOR1 (second series), stronger effect = lower value",0.933 (inactive)
same,normalized growth,[16],0.981 (inactive)
same,normalized growth,[17],1.01 (inactive)
same,normalized growth,"S. cerevisiae deletion strains, locus YKL048C, strain ELM1, stronger effect = lower value",0.965 (inactive)
same,normalized growth,"S. cerevisiae deletion strains, locus YKL067W, strain YNK1, stronger effect = lower value",0.916 (inactive)
same,normalized growth,"S. cerevisiae deletion strains, locus YKL101W, strain HSL1, stronger effect = lower value",0.949 (inactive)
same,normalized growth,"S. cerevisiae deletion strains, locus YKL193C, strain SDS22, stronger effect = lower value",0.958 (inactive)
same,normalized growth,[18],1.01 (inactive)
same,normalized growth,[19],0.78 (active)
same,normalized growth,[20],0.988 (inactive)
same,normalized growth,[21],0.875 (inactive)
same,normalized growth,[22],0.923 (inactive)
same,normalized growth,"S. cerevisiae deletion strains, locus YLR133W, strain CKI1, stronger effect = lower value",0.932 (inactive)
same,normalized growth,[23],0.871 (inactive)
same,normalized growth,"S. cerevisiae deletion strains, locus YLR403W, strain SFP1, stronger effect = lower value",0.962 (inactive)
same,normalized growth,"S. cerevisiae deletion strains, locus YML070W, strain DAK1, stronger effect = lower value",0.924 (inactive)
same,normalized growth,[24],0.905 (inactive)
same,normalized growth,"S. cerevisiae deletion strains, locus YMR001C, strain CDC5, stronger effect = lower value",0.968 (inactive)
same,normalized growth,"S. cerevisiae deletion strains, locus YMR205C, strain PFK2 (second series), stronger effect = lower value",0.951 (inactive)
same,normalized growth,[25],0.99 (inactive)
same,normalized growth,[26],0.971 (inactive)
same,normalized growth,"S. cerevisiae deletion strains, locus YMR277W, strain FCP1, stronger effect = lower value",0.96 (inactive)
same,normalized growth,"S. cerevisiae deletion strains, locus YNL006W, strain LST8, stronger effect = lower value",0.965 (inactive)
same,normalized growth,"S. cerevisiae deletion strains, locus YNL020C, strain ARK1, stronger effect = lower value",0.911 (inactive)
same,normalized growth,[27],0.964 (inactive)
same,normalized growth,[28],0.985 (inactive)
same,normalized growth,"S. cerevisiae deletion strains, locus YNL161W, strain CBK1, stronger effect = lower value",0.973 (inactive)
same,normalized growth,[29],0.955 (inactive)
same,normalized growth,[30],0.959 (inactive)
same,normalized growth,"S. cerevisiae deletion strains, locus YNL222W, strain SSU72, stronger effect = lower value",0.965 (inactive)
same,normalized growth,[31],0.918 (inactive)
same,normalized growth,"S. cerevisiae deletion strains, locus YNL307C, strain MCK1 (second series), stronger effect = lower value",0.906 (inactive)
same,normalized growth,[32],1 (inactive)
same,normalized growth,[33],0.944 (inactive)
same,normalized growth,"S. cerevisiae deletion strains, locus YOL078W, strain AVO1, stronger effect = lower value",0.954 (inactive)
same,normalized growth,"S. cerevisiae deletion strains, locus YOL136C, strain PFK27, stronger effect = lower value",0.929 (inactive)
same,normalized growth,"S. cerevisiae deletion strains, locus YOR061W, strain CKA2, stronger effect = lower value",0.941 (inactive)
same,normalized growth,[34],1.04 (inactive)
same,normalized growth,[35],1.01 (inactive)
same,normalized growth,"S. cerevisiae deletion strains, locus YOR329C, strain SCD5, stronger effect = lower value",0.976 (inactive)
same,normalized growth,"S. cerevisiae deletion strains, locus YPL031C, strain PHO85, stronger effect = lower value",0.93 (inactive)
same,normalized growth,[36],0.905 (inactive)
same,normalized growth,"S. cerevisiae deletion strains, locus YPL153C, strain RAD53, stronger effect = lower value",0.937 (inactive)
same,normalized growth,"S. cerevisiae deletion strains, locus YPL204W, strain HRR25, stronger effect = lower value",0.899 (inactive)
same,normalized growth,"S. cerevisiae deletion strains, locus YPL209C, strain IPL1, stronger effect = lower value",0.967 (inactive)
same,normalized growth,[37],0.93 (inactive)
same,normalized growth,[38],0.915 (inactive)
same,normalized growth,"S. cerevisiae deletion strains, locus YPR025C, strain CCL1, stronger effect = lower value",0.961 (inactive)
same,normalized growth,"S. cerevisiae deletion strains, locus YPR106W, strain ISR1, stronger effect = lower value",0.949 (inactive)
same,normalized growth,"S. cerevisiae deletion strains, locus YPR111W, strain DBF20, stronger effect = lower value",1.01 (inactive)
same,normalized growth,[39],0.97 (inactive)
same,normalized growth,"S. cerevisiae deletion strains, strain NNK1, stronger effect = lower value",0.964 (inactive)
same,normalized growth,"S. cerevisiae deletion strains, strain TSCII, stronger effect = lower value",0.954 (inactive)
